Drawing on PubChem BioAssay (NCATS), this text covers Potency for 19 molecules.

Records with an inconclusive call do not appear. A call without a number means that no potency is given here. Active and inactive are the calls of the source. Calls follow the shape of the dose curve; as a rule, active = well fitted inhibition curve with a large enough effect; inconclusive = small, poorly fitted or top-dose-only effect; inactive = no such curve, though single readings can be large or run the other way.
Potency is read from the fitted curve at half-maximal effect.

Chain of Cytochrome P450 2D6 (Homo sapiens) (P10635 whole entry, looked up): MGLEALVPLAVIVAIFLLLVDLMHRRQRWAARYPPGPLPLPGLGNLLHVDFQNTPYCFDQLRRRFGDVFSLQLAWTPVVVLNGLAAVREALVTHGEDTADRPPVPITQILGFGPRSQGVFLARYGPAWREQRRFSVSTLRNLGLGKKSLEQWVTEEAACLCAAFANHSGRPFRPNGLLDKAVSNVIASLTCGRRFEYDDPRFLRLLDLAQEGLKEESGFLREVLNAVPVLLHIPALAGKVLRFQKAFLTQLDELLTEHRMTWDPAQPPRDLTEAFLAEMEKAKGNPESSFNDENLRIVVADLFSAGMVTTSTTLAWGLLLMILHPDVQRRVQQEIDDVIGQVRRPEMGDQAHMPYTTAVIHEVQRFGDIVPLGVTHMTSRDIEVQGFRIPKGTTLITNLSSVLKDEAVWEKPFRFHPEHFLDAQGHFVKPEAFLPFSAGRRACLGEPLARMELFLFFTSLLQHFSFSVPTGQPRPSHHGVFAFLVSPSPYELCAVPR

The target in the experiment is Cytochrome P450 2D6 (Homo sapiens) (UniProt P10635). The experiment is described as follows: qHTS Assay for Inhibitors and Substrates of Cytochrome P450 2D6 (AID 891). Also: nearly all actives have a fitted effect of over 60% in size. Particulars: recombinant CYP2D6, luciferin-ME EGE luminescence; series mostly up to 11.4 µM. A digest of the protocol:
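Luminescent read-out of luciferin formed by 5 nM human CYP2D6 demethylating 30 uM Luciferin-ME EGE (Km level) over 60 min at room temperature after NADPH regeneration addition. Data normalized to full inhibition by 1.43 uM quinidine.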
Consider `CN1CCc2nc(-c3ccccc3)c(-c3ccccc3)cc2C1`, for which the Potency result was “inactive”. For the molecule `COC(=O)NC(CC(C)=O)c1cccc(F)c1` (centres undefined), the Potency result was “inactive”. For `CC(=O)OCC1OC(C#Cc2ccccc2)C=CC1O` (centres undefined), the Potency entry was “inactive”. Take `COC(=O)CC1=COC2OCC3=CC[C@@H]1C32` (some centres undefined): the Potency result was “inactive”.

Consider `O=C1C=C[C@@H](O)[C@@H]2[C@H]3C(=O)N(c4ccc(F)cc4F)C(=O)[C@@H]3CC[C@@H]12`, for which the Potency entry is “inactive”. Turning to `CC(C)CN1CCc2nc(-c3ccccc3)c3c(c2CC1)COC(C)C3` (centres undefined), the Potency entry is “inactive”. For `COC(=O)NC(c1cccc(F)c1)[C@@]1(C(=O)OC)CCCC1=O` (some centres undefined) the value was “inactive”; for `CC12C=C(/C=C/c3ccc(F)cc3)C(C)(C1)C(c1ccc(F)cc1)CC2=O` (centres undefined), “inactive”; for `COC(=O)NC(c1cccc(C)c1)[C@@]1(C(=O)OC)CCCC1=O` (some centres undefined), “inactive”. For `CCN1C(C)=C(C(=O)OC)C(c2ccccc2)N2C(=O)[C@@]3(C(=O)OC)O[C@@]12C1C(=O)N(C)C(=O)C13` (some centres undefined) the value was “inactive”. The same measure for `CCOP(=O)(CC(C(C)=O)C(O)c1ccccc1)OCC` (centres undefined): “inactive”. Take `C#CC(C)OC(=O)c1nnc2c3ccccc3n(COC)c2n1` (centres undefined): the Potency result is “inactive”. For the molecule `CC1(C)Oc2cc3c(cc2O1)OC(C)(C)O3`, the Potency result was “inactive”. As for `COc1cc(C2NC(C(=O)O)Cc3c2[nH]c2ccccc32)cc(OC)c1OC` (centres undefined), the Potency was 1.26 µM (active). The same measure for `CCOC(=O)OCC1OC(C#CC(C)(C)C)C=CC1OC(=O)OCC` (centres undefined): “inactive”; for `COC(=O)NC(CC(C)=O)c1cccs1` (centres undefined): “inactive”. As for `CC1CCC2C(=O)N3CCCC3C(=O)N2C1c1ccc(Br)cc1` (centres undefined), the Potency entry was “inactive”.

Regarding `CCC1OCCC=CC1C` (centres undefined), the Potency result was “inactive”. For the molecule `CC(C)CC1OCCC=CC1C` (centres undefined), the Potency result is “inactive”.
